Compounds with a hit are over-represented: about 1.1% of the library has one in this group of screens.
gsp ag = activates gsp, the McCune-Albright syndrome mutation; gsp mutant cells, cAMP HTRF, 30 min; Potency, µM (titrated, usually from 76.9 µM), actives largely listed as activators; hit rate 0.13% among 340,000; AID 624287; active means well fitted activation curve with a large enough effect; inconclusive means small, poorly fitted or top-dose-only effect, or another doubt; inactive means no such curve, though single readings can be large or run the other way; cell line not stated here;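 further: phosphodiesterase inhibitor Ro 20-1724 added with compounds to block cAMP breakdown; nearly all actives have a fitted effect of over 60% in size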
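Cells stably selected in G418 were plated at 2000/well, grown 16-24 hr, then given compounds in DMSO with the PDE inhibitor […] (300 uM solution added) for 30 min at 37C; cAMP was read by HTRF.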
TRPV1 agonist = activates the human vanilloid receptor TRPV1. activation, % at 8.33 µM. TRPV1-expressing cells, Fluo-8 calcium influx, agonist mode. Q8NER1. hit rate 0.19% among 320,000; in the data active means activation above about 80%; inconclusive means between about 30% and that limit
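Fluo-8 calcium influx in TRPV1-expressing cells, kinetic read (ex 480/em 520 nm). Compound added and read 3 min for agonist activity, followed by capsaicin at EC20 final and 2 min further read for enhancement.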
RXFP1 ag = agonists of human relaxin receptor RXFP1 | hit rate 0.3% among 370,000 | Q9HBX9 | HEK293T-RXFP1 cAMP TR-FRET, 30 min; response scale: percent of porcine relaxin response, buffer zero | AID 2676 | Potency, µM (series often up to 57.5 µM), actives largely listed as activators; active means well fitted activation curve with a large enough effect; inconclusive means small, poorly fitted or top-dose-only effect; further: nearly all actives have a fitted effect of over 60% in size
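cAMP rise read by TR-FRET after 30 min, 37C compound exposure (up to 58 uM) in RXFP1-transfected HEK293 cells with Ro 20174 present. EC50 from Hill-equation fits, with 29 nM porcine relaxin as 100% and buffer as basal.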
RXFP1 antag = RXFP1 (human) relaxin receptor antagonism; activity change, negative = inhibition, % at 57.5 µM; hit rate 0.59% among 350,000; AID 1259400; Q9HBX9; HEK293-RXFP1, relaxin-stimulated cAMP HTRF, 30 min; stronger effect = lower value;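 active means activity change of -60% or lower, but not beyond a set lower limit; inconclusive means change between -60% and -40%, or beyond the set limit; inactive means change above -40%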
gsp antagonist = antagonizes gsp, the McCune-Albright syndrome mutation; hit rate 0.4% among 340,000; gsp-mutant cells, cAMP HTRF, 30 min; Potency, µM (highest dose often 76.9 µM), most hits filed as inhibitors; calls by dose curve; cell line not stated here;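 further: intracellular cAMP measured with PDE inhibitor Ro 20-1724 present during compound exposure; nearly all actives have a fitted effect of over 65% in size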
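HTRF cAMP read-out (cAMP-d2 plus anti-cAMP antibody-K in lysis buffer, 30 min RT). Before lysis, cells are exposed to compounds with […] for 30 min at 37C in DPBS containing Ca/Mg, BSA and Tween 20.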
TRPV1 PAM = potentiators of human vanilloid receptor 1 (TRPV1); Q8NER1; TRPV1-expressing cells, Fluo-8 calcium influx, capsaicin EC20 potentiation; potentiation, % at 8.33 µM; hit rate 0.02% among 320,000; AID 540277; in the data active means potentiation above about 80%; inconclusive means between about 30% and that limit
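Fluo-8 calcium influx in TRPV1-expressing cells, kinetic read (ex 480/em 520 nm). Compound added and read 3 min for agonist activity, followed by capsaicin at EC20 final and 2 min further read for enhancement.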
Hits are given with their value; 0 = inactive; ? = inconclusive; - = not tested or not shown; [ ] = remark or other dose.

SMILES | gsp ag | TRPV1 agonist | RXFP1 ag | RXFP1 antag | gsp antagonist | TRPV1 PAM
COc1ccc(CCNC(=O)CCc2c(C)nc3c(c(C)nn3-c3ccccc3)c2C)c(OC)c1 | - | - | 0 | 0 | - | -
COc1ccccc1N1CCN(c2ccnc3cc(Cl)ccc23)CC1 | 0 | 0 | 0 | 0 | 0 | 0
CCOC(=O)c1cc(-c2ccccc2)n(-c2cccc(C(=O)NC(C)(C)C)c2)c1C | - | - | 0 | 0 | - | -
C/C(=N\NC(=O)c1c(C)nc2ccccn12)c1ccc(N2CCOCC2)cc1 | ? | 0 | 14µM | 0 | 0 | 0
OCC1(Cc2ccc(F)cc2F)CCCN(Cc2ccc(Cl)cc2)C1 (stereo not given) | 0 | 0 | 0 | -61 | 0 | 0
COc1ccc(Nc2nc3ccccc3nc2NS(=O)(=O)c2cccs2)c(OC)c1 | 0 | 0 | 0 | 0 | 0 | ?
COc1ccc(Oc2ncnc3c2oc2ccccc23)cc1 | - | - | 0 | 0 | - | -
CCCc1nc(SCC(=O)N2CCC(Cc3ccccc3)CC2)c2c(=O)n(C)c(=O)n(C)c2n1 | ? | 0 | 0 | 0 | 25.1µM | 0
Cc1ccc(CNC(=O)CCCn2nc(C)n3ccnc3c2=O)cc1 | ? | 0 | 16µM | 0 | 0 | 0
COc1ccc(N(C)S(=O)(=O)c2ccc(C)cc2)c([N+](=O)[O-])c1 | 0[15.4 µM] | 0 | 0 | 0 | 0 | 0
CS(=O)(=O)N1CCc2cc(C(=O)Nc3ccc(Cl)cc3)ccc21 | 0 | 84 | 0 | 0 | 0 | 0
O=C(Nc1ccc(C(=O)c2ccccc2)cc1)c1ccccc1 | 0[15.4 µM] | ? | 0 | 0 | 40µM | 0
COc1ccc(-c2oc3ncn4nc(Cc5ccccc5)nc4c3c2-c2ccc(OC)cc2)cc1 | 0 | 0 | 0 | 0 | 10µM | 0
C=CCN(c1ccc(F)cc1)S(=O)(=O)c1cc(C(=O)NC2CC2)ccc1Cl | 0 | - | - | 0 | - | -
Cc1ccccc1-c1ccc(/C=C2/SC(N3CCOCC3)=NC2=O)o1 | 0[15.4 µM] | 84 | 0 | 0 | 0 | 0
OC1(c2ccc(OC(F)F)cc2)CSC(=Nc2cccnc2)N1Cc1ccco1 (stereo not given) | 0 | 0 | 0 | 0 | 32µM | 0
CCOC(=O)C1(Cc2ccccc2C(F)(F)F)CCN(C2CCN(C(C)=O)CC2)CC1 | 0[15.4 µM] | 0 | 0 | -63 | 0 | 0
OC(C[n+]1ccccc1)c1ccccc1 (stereo not given) | 0 | 0 | 0 | 0 | 0 | 0
CCN(CC)c1ccc(/C=C/C(=O)C2C(=O)C=C(C)OC2=O)cc1 (stereo not given) | ? | 94 | 0 | 0 | 0 | 0
CC(C)C(=O)N1CCN(c2ccc(NC(=O)COc3ccccc3[N+](=O)[O-])cc2)CC1 | 0 | 0 | 0 | 0 | 28µM | 0
COc1cc(C=C2CCC/C(=C\c3ccc(O)c(OC)c3)C2=O)ccc1O | - | - | - | -95 | - | -
CC(=O)OC1CCC2C3CCc4cc(OP(=O)(N5CC5)N5CC5)ccc4C3CCC12C (stereo not given) | 0 | - | - | 0 | - | -
COc1ccc(NC(=O)CN(C)CC(=O)Nc2ccc3c(c2)CCC3)cc1 | 0 | 0 | 0 | 0 | 0 | 0
COc1ccc(CC(=O)Nc2cc(-c3cn4cccnc4n3)ccc2OC)cc1 | - | - | 0 | 0 | - | -
CC(C)c1ccc(OCC(=O)Nc2cccc(C(=O)Nc3ccccc3C(=O)O)c2)cc1 | 0[15.4 µM] | 0 | 0 | -66 | 0 | 0
SMILES | gsp ag | TRPV1 agonist | RXFP1 ag | RXFP1 antag | gsp antagonist | TRPV1 PAM
CCCc1cc(=O)n2nc(N3CCC(C(=O)N4CCN(c5cccc(OC)c5)CC4)CC3)sc2n1 | 0 | 0 | 0 | 0 | ? | 0
CCCCc1nn2c(=O)cc(COC(=O)c3ccc(NC(=O)C(CC)CC)cc3)nc2s1 | - | - | 0 | 0 | - | -
O=c1cc(-c2ccccc2)nc2nc(SCc3ccccc3)[nH]n12 | 0 | 0 | 0 | 0 | 25µM | 0
C[C@]12CCC(=O)C=C1CC[C@H]1[C@@H]3CC[C@](O)(C(=O)CO)[C@@]3(C)C[C@H](O)[C@@]12F | - | - | - | 0 | - | -
O=C(Cc1ccccc1)NCCSC1CCCCC1 | 0 | 94 | 0 | 0 | 0 | 0
CC1(c2ccc([N+](=O)[O-])cc2)Nc2ccccc2S1 (stereo not given) | 0 | 0 | 0 | 0 | 0 | 0
CCOc1ccc(NC(=O)CSc2nnc(-c3ccc(OCC)cc3)o2)cc1 | - | - | 0 | - | - | -
CC(C)(C)NC(=O)c1cccc(NC(=O)c2ccc3c(c2)C(=O)N(C(C)(C)C)C3=O)c1 | 0 | 0 | 0 | 0 | ? | 0
CC(=O)N1c2c(cc(Br)cc2S(=O)(=O)NCc2ccc(C)cc2)CC1C (stereo not given) | 0[15.4 µM] | 0 | 0 | 0 | 35.5µM | 0
